Measured values: PubChem BioAssay (NCI)
Compounds without any hit were thinned out: in the full panel of roughly 83,000, 20% have a hit.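 Each cell line was grown in a 96-well plate and treated with one concentration of compound for 48 hours. Values below 10 were considered active.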 Unmarked numbers belong to inactive results. Calls of active or inactive are those of the source.

Tests used:
Assay in all cases: NCI-60 one-dose screen, 48 h (100 = growth as untreated, 0 = no growth, -100 = all killed)
Settings in all cases: 10 µM unless noted
[1] = tested on: SK-MEL-2 melanoma
[2] = tested on: EKVX NSCLC
[3] = tested on: SN12C renal
[4] = tested on: UO-31 renal
[5] = tested on: TK-10 renal
[6] = tested on: CAKI-1 renal
[7] = tested on: A498 renal
[8] = tested on: CCRF-CEM leukemia
[9] = tested on: MOLT-4 leukemia
[10] = tested on: ACHN renal

Compound | growth [1] | growth [2] | growth [3] | growth [4] | growth [5] | growth [6] | growth [7] | growth [8] | growth [9] | growth [10]
c1ccc(N2c3nc4ccccc4cc3Sc3cc4ccccc4nc32)nc1 | 39.4% | 68.9% | 76.1% | 26.9% | 114% | 69% | 73.2% | 87.5% | 78% | –
O=C(Nc1cccc(Cl)c1)Nc1cccc(Cl)c1 | 114% | 72.5% | 85.2% | 72.7% | 74.3% | 78.2% | 59.5% | 38.8% | 51.6% | –
CC(C)Sc1nc(Cl)c(C#N)c(-c2ccc(F)cc2)n1 | 98.2% | 99.2% | 97.3% | 85.6% | – | 104% | 99.9% | 6.61% (active) | 7.38% (active) | 101%
CCN(CC)c1ccc(/C=C/C(=O)c2cccc(NS(C)(=O)=O)c2)cc1 | 83.1% | 57.6% | 40.3% | 37.2% | 25.6% | – | 22.8% | 13.3% | 8.78% (active) | –
CCC(C)C1NC(=O)C(CCNCS(=O)(=O)O)NC(=O)C(NC(=O)C(CCNCS(=O)(=O)O)NC(=O)C(NC(=O)C(CCNCS(=O)(=O)O)NC(=O)CCCCC(C)C)C(C)O)CCNC(=O)C(C(C)O)NC(=O)C(CCNCS(=O)(=O)O)NC(=O)C(CCNCS(=O)(=O)O)NC(=O)C(C(C)CC)NC1=O (stereo unspecified) | 39.9% | 83.7% | 63.6% | 75% | – | 99.4% | 88.8% | 20.7% | 66.4% | 94.5%
CSc1nc(Nc2ccc(S(=O)(=O)Nc3ccon3)cc2)c(C#N)c(-c2ccc(Cl)cc2)n1 | 99.3% | 98.5% | 108% | 86% | – | 102% | 93.3% | 6.79% (active) | -20.8% (active) | 90.2%
COC(=O)C1=CCC(n2cnc3c(N)ncnc32)O1 (stereo unspecified) | 94.5% | 101% | 103% | 91.5% | 104% | 75.1% | 116% | 98.8% | 91.3% | –
O=C1CSC(c2ccccc2Cl)N1c1nnc(Cn2nnc3ccccc32)o1 (stereo unspecified) | 91.7% | 75% | 87.4% | 66.3% | – | 40.6% | 50.2% | 85.6% | 73.4% | 83.6%
C/C=C(/C(=C/C)c1ccc(O)cc1)c1ccc(O)cc1 | 44.9% | 35.7% | 42.8% | 38.1% | – | 42.1% | 31.4% | 17.1% | 34% | 38.4%
CCCCN=C(N)c1ccc(OCCSCCOc2ccc(C(N)=NCCCC)cc2)cc1 | 59.9% | 36.8% | 26.3% | 93.5% | – | 115% | 57.4% | 72.1% | 67.8% | 87%
COc1ccc(/C=C2/SC(=Nc3c(C)nn(-c4ccccc4)c3N)NC2=O)cc1 | 39.1% | 69.3% | 67.9% | 32.8% | 71.6% | 23% | -54.5% (active) | 33.2% | 51.6% | –
C[N+]1(C)C2CC[C@@H]1CC(OC(=O)C(O)c1ccccc1)C2 (stereo partly specified) | 150% | 99.4% | 87.3% | 85.3% | – | 84.1% | 109% | 93.1% | 126% | 106%
COc1ccc(Cl)cc1Nc1nc(C(F)(F)F)ccc1C(=O)N/N=C/c1c(Cl)cccc1Cl | 28.3% | 60.5% | 63% | 31.2% | 67.2% | 34.9% | -21.9% (active) | 13.8% | 14.4% | –
Oc1c(Cl)cc(Cl)c(Cl)c1Cc1c(O)c(Cl)cc(Cl)c1Cl | -39.1% (active) | -4.03% (active) | 5.01% (active) | -2.22% (active) | – | -18.3% (active) | -17.3% (active) | 5.78% (active) | 11.1% | 18.4%
CC1CN(C2CCCCC2)C(=O)NC1=O (stereo unspecified) | 100% | 110% | 92.1% | 82% | 101% | 103% | 87.9% | 106% | 85% | –
OCCN1CCN(CCCN2c3ccccc3Sc3ccc(C(F)(F)F)cc32)CC1 | 8.96% (active) | 47.2% | 43.6% | 32.5% | 4.29% (active) | 25.7% | 44.5% | 29.7% | -16% (active) | –
Cn1ccnc1C(=O)/C=C/c1ccc(C(=O)Nc2nc3ccccc3[nH]2)cc1 | 85.4% | 62.3% | 51.7% | 28.3% | 66.5% | 18.6% | 51.1% | 15.4% | 45.2% | –
CC[C@@H](C)/C=C(C)/C=C/C(=O)c1c(O)c(-c2ccc(O)cc2)cn(OC2CC(=O)CCC(C)OC(=O)CC2O)c1=O (stereo partly specified) | 19.8% | 5.02% (active) | 17.5% | -15.5% (active) | 43.1% | -17.1% (active) | 28.7% | 2.11% (active) | 6.27% (active) | –
CCN1CC2=C(Nc3nc(SC)[nH]c(=O)c3C2c2cc(OC)c(OC)c(OC)c2)/C(=C/c2cc(OC)c(OC)c(OC)c2)C1 (stereo unspecified) | 117% | 87.3% | 95.9% | 106% | – | 108% | 104% | 84.7% | 82.5% | 87.9%
NC(=NCCCCCCN=C(N)/N=C(\N)Nc1ccc(Cl)cc1)/N=C(\N)Nc1ccc(Cl)cc1 | -31.8% (active) | 23.9% | 5.89% (active) | 46.6% | – | 10.3% | 11.1% | 12.5% | 21.2% | 20.5%
CCCn1c(N)c(C(=O)CNc2ccc(I)cc2)c(=O)[nH]c1=O | -7.88% (active) | 77.9% | 44.6% | 30.1% | 59% | 58.3% | 49.2% | 55.9% | 29.2% | –
COc1cc(/C=C2\CN(C)CC3=C2Nc2nc(SC)[nH]c(=O)c2C3c2cc(OC)c(OC)c(OC)c2)cc(OC)c1OC (stereo unspecified) | 71.8% | 83.7% | 24.2% | 52.4% | – | 14.5% | 95.9% | -0.341% (active) | 0.96% (active) | 39.2%
CCOC(=O)CCC(=O)O[C@H]1[C@H](O[C@@H]2[C@@H](C)[C@H](O[C@H]3C[C@@](C)(OC)[C@@H](O)[C@H](C)O3)[C@@H](C)C(=O)O[C@H](CC)[C@@](C)(O)[C@H](O)[C@@H](C)C(=O)[C@H](C)C[C@@]2(C)O)O[C@H](C)C[C@@H]1N(C)C | 121% | 100% | 101% | 67.7% | – | 93.2% | 120% | 91.4% | 94.2% | 96.4%
CCOC(=O)C1=CCC(n2cc(C)c(=O)[nH]c2=O)O1 (stereo unspecified) | 105% | 104% | 101% | 96.9% | 118% | 85.8% | 121% | 98.8% | 94.7% | –
CN[C@@H]1C(OC2[C@H](O[C@H]3[C@H](O)[C@@H](O)[C@H](N=C(N)N)[C@@H](O)[C@@H]3N=C(N)N)OC(C)[C@]2(O)CO)OC(CO)C(O)C1O (stereo partly specified) | 112% | 113% | 108% | 102% | – | 107% | 109% | 101% | 92.7% | 114%
O=C1/C(=C\c2coc3ccccc3c2=O)c2ccccc2N1c1c(Cl)cccc1Cl | 85.7% | 33.1% | 59.5% | 42.6% | – | -7.88% (active) | 12.6% | 21.1% | 19% | 54.6%
NC(=N\N=C/Cc1ccccc1)/C(N)=N\N=C\Cc1ccccc1 | 108% | 110% | 102% | 91.2% | 110% | 102% | 90.1% | 95.8% | 100% | –
COc1cccc2c1C(=O)c1c(O)c3c(c(O)c1C2=O)C[C@@](O)(C(C)=O)C[C@@H]3O[C@H]1C[C@H](N)[C@H](O)[C@H](C)O1 | -82% (active) | -25% (active) | 4.49% (active) | -64.7% (active) | – | -29.4% (active) | -72.7% (active) | -25.1% (active) | -17.8% (active) | -23.1% (active)
